Data taken from ChEMBL document CHEMBL4296182, “CO-ADD screening of NIH NCI Diversity Set V”.

What follows are compounds tested on Acinetobacter baumannii (assay: Antibacterial activity against Acinetobacter baumannii ATCC 19606 (CO-ADD:GN_034); MIC in CAMBH media using NBS plates, by Resazurin F(560/590)). Details: Concentration 20 uM, ASSAY_TEST Inhibition of Bacterial Growth, detection method Resazurin, Fluorescence (ex560/em590), MEDIA CAMHB, plate type 384well, CORNING #3640, time 18 hr.
Assay type: functional

Structure (SMILES) | Inhibition
S=C(Nc1ccccc1)c1ccccn1 | -5.82%
CCSc1nc(C)cc(S)n1 | -11.79%
Cc1cc(=O)n2nc(-c3ccc(C(C)(C)C)cc3)cc2[nH]1 | 0.45%
Cc1nc(N)nc(Cl)c1CCC1OCCO1 | -8.91%
CCCNC(=O)c1ccccc1C(=O)NC1(C(=O)NCCC)CCCC1 | 6.45%
COc1ccc2c(C)cc(C)nc2n1 | -9.69%
Cc1c(NC(=O)Nc2c(Cl)cccc2Cl)c(=O)n(-c2ccccc2)n1C | 9.07%
CSc1cccc(NC(=O)Nc2nc3c(C)cccc3s2)c1 | 2.69%
COc1ccc2c(c1)CCCN2C(=N)Nc1ccc(Cl)cc1 | 2.99%
COc1ccc(NC(=O)c2cc3ccc4c5ccccc5[nH]c4c3cc2O)cc1 | 5.56%
NC(=S)NC(=O)c1ccccc1 | -5.77%
Cc1ccc(-c2cssc2=S)cc1 | -10.22%
O=C(Nc1ccc2ncccc2c1)Nc1ccc2ncccc2c1 | -26.89%
Nc1ccc(C(=O)Nc2cccc(N)c2)cc1 | -10.29%
CCOC(=O)c1c(C)nc(C)c(C(=O)OCC)c1-c1ccc(OC)cc1 | 2.04%
CC(C)COc1nc2c(c(=O)n(C)c(=O)n2C)n1C | 11.63%
CN1C(=O)c2ccccc2Cc2c(NCc3ccccc3)ncnc21 | 7.35%
Nc1ccnn1-c1ccccc1 | -6.56%
COc1ccc(/N=N/c2ccc(N)nc2N)cc1 | -8.88%
CCOC(=O)c1nc(SC)n(C)c1C(=O)OCC | -12.95%

Structure (SMILES) | Inhibition
O=C(O)c1ccccc1C(=O)Nc1cccc([N+](=O)[O-])c1 | -9.98%
Cn1c(=O)c2c(ncn2CCOC(=O)C(C)(C)Oc2ccc(Cl)cc2)n(C)c1=O [THEOFIBRATE] | -11.51%
Nc1ccccc1-n1nc2ccc3ccccc3c2n1 | -24.16%
OC(c1ccccc1)(c1ccccc1)c1nccn1-c1ccccc1 | -3.61%
O=C(Nc1ccc(Br)c2ccccc12)c1ccc2ccccc2c1O | -4.06%
CC1(C)N=C(N)N=C(N)N1c1cccc(CN)c1.CCS(=O)(=O)O | -6.92%
COc1cc(C(=O)C(=O)c2cc(OC)c(O)c(OC)c2)cc(OC)c1O | 7.73%
CCCCOc1ccc(NC(=O)Nc2nnc(C)s2)cc1 | 11.82%
OC(COc1cccc2ccccc12)CN1CCN(c2ccccc2Cl)CC1 (centres undefined) | 8.91%
O=C(/C=C/c1ccc(Cl)s1)c1ccc(Cl)s1 | 5.48%
O=C(Oc1cccnc1O)c1cccc(Cl)c1 | 10.47%
O=C(Nc1cccc2ccccc12)c1ccccc1 | -13.68%
COc1ccc(/N=N/c2c(N)n[nH]c2N)cc1 | -10.61%
CC(O)(c1ccccc1)C(c1ccccc1)C1CCCCN1 (centres undefined) | 13.67%
CC1=CN2C(c3cccc([N+](=O)[O-])c3)=NON(c3ccc(C)cn3)C2C=C1 (centres undefined) | -11.84%
NNC(=O)c1nnsc1-c1csnn1 | 0.78%
Cc1ccc(C2C=CC(C#N)=CN2Cc2ccccc2)cc1 (centres undefined) | -15.76%
Cc1csc(/N=N/c2ccc(N(C)C)cc2)[n+]1[O-] | -4.68%
Clc1ccccc1-c1nc(-c2ccncc2)no1 [PIFEXOLE] | -11.63%
